Measurements: PubChem BioAssay AID1159580 (chemical genetic matrix, 2015)
Several values for one entry are separate records, joined by “and”; a condition that tells them apart may be missing. Equal values may be shown once. Out of some 5,500 compounds screened, about 2,000 (36%) were called active. Roughly 18% stayed inconclusive and do not appear here. Rule as the data show it: active = normalized growth mostly below about 0.91 (no sharp cut-off); inconclusive = no clear call, values can overlap the other calls; inactive = mostly above about 0.92. The list shows a part of the results.

Assay: chemical genetic growth profiling, strain panel (AID 1159580);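 also: tested at 20 µM; growth read once vehicle control cultures reached saturation at 30 °C; 1 = growth at the plate median or of vehicle wells; lower values mean less growth of the strain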
Settings: S. cerevisiae deletion strains, growth OD

Measured: normalized growth

Cc1c(Cl)cccc1Nc1ccccc1C(=O)O
inactive: locus YDL101C, strain DUN1, hits give low values 0.929 | locus YDL185W, strain tfp1, hits give low values 0.956 | locus YGL078C, strain dbp3, hits give low values 0.958 | locus YHR013C, strain ard1, hits give low values 0.854 | locus YIL073C, strain SPO22, hits give low values 0.776 | locus YIL125W, strain kgd1, hits give low values 0.966 | locus YJR043C, strain POL32, hits give low values 0.867
active: locus YAL021C, strain ccr4, hits give low values 0.863 | locus YAL026C, strain drs2, hits give low values 0.805 | locus YAL030W, strain snc1, hits give low values 0.842 | locus YBL061C, strain skt5, hits give low values 0.81 | locus YBR009C, strain hhf1, hits give low values 0.82 | locus YBR021W, strain FUR4, hits give low values 0.74 | locus YBR023C, strain chs3, hits give low values 0.801 | locus YBR171W, strain sec66, hits give low values 0.729 | locus YBR229C, strain ROT2, hits give low values 0.848 | locus YBR231C, strain swc5, hits give low values 0.825 | locus YBR279W, strain paf1, hits give low values 0.839 | locus YCL011C, strain gbp2, hits give low values 0.83 | locus YCL016C, strain dcc1, hits give low values 0.827 | locus YCL029C, strain bik1, hits give low values 0.812 | locus YCL061C, strain MRC1, hits give low values 0.842 | locus YCL069W, strain vba3, hits give low values 0.815 | locus YCR088W, strain abp1, hits give low values 0.812 | locus YDL005C, strain med2, hits give low values 0.865 | locus YDL035C, strain GPR1, hits give low values 0.848 | locus YDL040C, strain nat1, hits give low values 0.83 | locus YDL074C, strain BRE1, hits give low values 0.75 | locus YDL134C, strain PPH21, hits give low values 0.817 | locus YDL192W, strain arf1, hits give low values 0.796 | locus YDR001C, strain nth1, hits give low values 0.804 | locus YDR069C, strain doa4, hits give low values 0.897 | locus YDR101C, strain arx1, hits give low values 0.835 | locus YDR137W, strain rgp1, hits give low values 0.464 | locus YDR150W, strain NUM1, hits give low values 0.836 | locus YDR159W, strain sac3, hits give low values 0.615 | locus YDR162C, strain NBP2, hits give low values 0.709 | locus YDR195W, strain ref2 1.15 [resistant] | locus YDR297W, strain sur2, hits give low values 0.835 | locus YDR318W, strain mcm21, hits give low values 0.793 | locus YDR334W, strain swr1, hits give low values 0.812 | locus YDR335W, strain msn5, hits give low values 0.836 | locus YDR388W, hits give low values 0.79 | locus YDR392W, strain spt3, hits give low values 0.225 | locus YDR502C, strain sam2, hits give low values 0.802 | locus YEL003W, strain gim4, hits give low values 0.839 | locus YEL037C, strain rad23, hits give low values 0.836 | locus YEL061C, strain CIN8 (second series), hits give low values 0.819 | locus YEL061C, strain CIN8, hits give low values 0.855 | locus YER015W, strain faa2, hits give low values 0.848 | locus YER016W, strain bim1, hits give low values 0.856 | locus YER110C, hits give low values 0.769 | locus YER111C, strain swi4, hits give low values 0.831 | locus YER155C, strain BEM2 (second series), hits give low values 0.595 | locus YER155C, strain BEM2, hits give low values 0.684 | locus YER167W, strain BCK2, hits give low values 0.812 | locus YFR010W, strain ubp6, hits give low values 0.876 | locus YGL086W, strain mad1, hits give low values 0.815 | locus YGL167C, strain pmr1, hits give low values 0.757 | locus YGL173C, strain kem1, hits give low values 0.819 | locus YGL227W, strain vid30, hits give low values 0.808 | locus YGL240W, strain doc1, hits give low values 0.791 | locus YGL248W, strain PDE1, hits give low values 0.841 | locus YGL253W, strain hxk2, hits give low values 0.706 | locus YGR078C, strain PAC10, hits give low values 0.814 | locus YGR135W, strain pre9, hits give low values 0.792 | locus YGR252W, strain gcn5, hits give low values 0.609 | locus YHR027C, strain rpn1, hits give low values 0.843 | locus YHR030C, strain SLT2, hits give low values 0.827 and 0.555 | locus YHR079C, strain IRE1 (second series), hits give low values 0.793 | locus YHR079C, strain IRE1, hits give low values 0.633 | locus YHR094C, strain hxt1, hits give low values 0.796 | locus YHR129C, strain ARP1, hits give low values 0.837 | locus YHR142W, strain chs7, hits give low values 0.586 | locus YHR200W, strain rpn10, hits give low values 0.789 | locus YIL066C, strain RNR3, hits give low values 0.839 | locus YIR030C, strain dcg1, hits give low values 0.792 | locus YJL092W, strain hpr5, hits give low values 0.814 | locus YJL095W, strain BCK1 (second series), hits give low values 0.828 | locus YJL095W, strain BCK1, hits give low values 0.594 and 0.648 | locus YJL115W, strain asf1, hits give low values 0.854 | locus YJL129C, strain trk1, hits give low values 0.442 | locus YJL134W, strain LCB3, hits give low values 0.842 | locus YJL154C, strain vps35, hits give low values 0.845 | locus YJL164C, strain tpk1, hits give low values 0.803 | locus YJL166W, strain qcr8, hits give low values 0.756 | locus YJL168C, strain set2, hits give low values 0.797 | locus YJL187C, strain SWE1 (second series), hits give low values 0.851 | locus YJL187C, strain SWE1, hits give low values 0.832 | locus YJR066W, strain TOR1, hits give low values 0.731
